# Assay results taken from PubChem BioAssay (NCATS).
# Where “and” joins values, the source holds several entries; their conditions need not be identical. Identical values can stand only once. Inconclusive results are not listed. A call without a number means that no potency is given here. Calls of active or inactive are those of the source. Unless noted, calls follow the shape of the dose curve; as a rule, active = well fitted curve in either direction with a large enough effect (not every such curve was filed as active); inconclusive = small, poorly fitted or top-dose-only effect, or another doubt; inactive = flat fitted curve, though single readings scatter.
# Columns and labels:
# [1] = biological target: Androgen receptor (Homo sapiens) (UniProt P10275); assay: qHTS assay for small molecule agonists of androgen receptor signaling (AID 588515; active = well fitted curve in the direction sought with a large enough effect in the signal ratio, with a control signal flat; the % refers to the signal ratio); conditions: AR-UAS-bla HEK293, beta-lactamase ratio, agonist 16 h; stronger effect = higher value
# Method in brief: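 EC50 and efficacy came from Hill fits of titrations (up to 92 uM) normalized to 30 nM R1881 as 100% and DMSO as 0%. Compound exposure was 16 h at 37 C on AR-UAS-bla HEK293 cells, with a 405/460/530 nm CCF4 fluorescence read.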
# [2] = biological target: Androgen receptor (Homo sapiens) (UniProt P10275); assay: qHTS assay for small molecule antagonists of androgen receptor signaling (AID 588516; active = well fitted curve in the direction sought with a large enough effect in the signal ratio, with a control signal flat, not every such curve was filed as active; the % refers to the signal ratio)
# Method in brief: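 Cells were plated and incubated 5 h, compounds added in titration, then R1881 (10 nM final) as agonist. After 16 h at 37 C, CCF4 substrate was loaded for 2 h at room temperature and fluorescence measured.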
# [3] = biological target: Bile acid receptor (Homo sapiens) (UniProt Q96RI1); assay: qHTS assay for small molecule antagonists of farnesoid X receptor signaling (AID 588526; calls by dose curve)
# Method in brief: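 Beta-lactamase reporter antagonist mode: HEK293T FXR-UAS-bla cells, titrated compound, CDCA stimulation, 16 h 37 C, CCF4 dye 2 h RT. Data normalized to CDCA 50 uM and DMSO; Hill-fit IC50.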
# [4] = biological target: Bile acid receptor (Homo sapiens) (UniProt Q96RI1); assay: qHTS assay for small molecule agonists of farnesoid X receptor signaling (AID 588527; calls by dose curve; also: series mostly up to about 77 µM); conditions: HEK293T FXR-UAS-bla, beta-lactamase ratio, 16 h; activation: stronger effect = higher value
# Method in brief: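 Read-out: beta-lactamase reporter fluorescence with CCF4 substrate in GeneBLAzer FXR-UAS-bla HEK293T cells, after 16 h compound exposure at 37 C. Response scaled between DMSO basal (0%) and chenodeoxycholic acid at 100 uM (100%).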
# [5] = biological target: Glucocorticoid receptor (Homo sapiens) (UniProt P04150); assay: qHTS assay for small molecule antagonists of glucocorticoid receptor signaling (AID 588533; active = well fitted inhibition curve with a large enough effect in the signal ratio, with a control signal flat, not every such curve was filed as active; the % refers to the signal ratio;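 also: cells stimulated with 2 nM dexamethasone as agonist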)
# Method in brief: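 Antagonist-mode qHTS: compound titrations added to GRE-bla HeLa cells, then dexamethasone 2 nM final; 18 h, 37 C. CCF4 FRET fluorescence normalized to dexamethasone and DMSO; IC50 from Hill fit.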
# [6] = qHTS assay for small molecule antagonists of peroxisome proliferator-activated receptor delta signaling (AID 588535; active = well fitted inhibition curve with a large enough effect in the signal ratio, with a control signal flat, not every such curve was filed as active; the % refers to the signal ratio;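 as to max response: cells co-treated with a PPAR-delta agonist as stimulator during compound exposure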); conditions: HEK293T PPARd-UAS-bla, beta-lactamase FRET ratio, 18 h; 460 nm channel
# Method in brief: (§1)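 HEK293T PPAR-delta-UAS-bla cells, 4000/well, 2% charcoal/dextran FBS; 5 h 37 C; cpd titration; 18 h 37 C; CCF4 2 h RT; FI 460/530 nm; Hill fit → IC50, efficacy.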
# [7] = biological target: Peroxisome proliferator-activated receptor delta (Homo sapiens) (UniProt Q03181); assay: as above
# Method in brief: as §1
# [8] = biological target: Peroxisome proliferator-activated receptor gamma (Homo sapiens) (UniProt P37231); assay: qHTS assay for small molecule antagonists of peroxisome proliferator-activated receptor gamma signaling (AID 588537; active = well fitted inhibition curve with a large enough effect in the signal ratio, with a control signal flat, not every such curve was filed as active; the % refers to the signal ratio;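 also: reporter cells co-stimulated with 50 nM rosiglitazone agonist during compound treatment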)
# Method in brief: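 Antagonist mode, beta-lactamase reporter in HEK293; charcoal/dextran FBS 1%; 3000 cells/well, 37 C 6-6.5 h; cpd titration + rosiglitazone 50 nM final, 16 h 37 C; CCF4, 2 h RT; 460/530 nm; Hill fit → IC50, efficacy.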
# [9] = biological target: Retinoic acid receptor RXR-alpha (Homo sapiens) (UniProt P19793); assay: qHTS assay for small molecule agonists of retinoid X receptor alpha signaling (AID 588544; calls by dose curve)
# [10] = biological target: Thyroid hormone receptor beta (Homo sapiens) (UniProt P10828); assay: qHTS assay for small molecule antagonists of thyroid hormone receptor beta signaling (AID 588547; active = well fitted inhibition curve with a large enough effect in the signal ratio, with a control signal flat, not every such curve was filed as active; the % refers to the signal ratio;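 also: cells stimulated with 0.4 nM T3 agonist during compound exposure; series mostly up to about 77 µM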); conditions: TR-UAS-bla HEK293, beta-lactamase ratio, antagonist mode, 18 h
# Method in brief: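 Inhibition of T3-driven (0.4nM final) beta-lactamase reporter activity was measured over 0.59 nM to 92 uM compound after 18 h at 37 C. The cells were GripTite HEK293 TR-UAS-bla in charcoal/dextran-stripped serum, with CCF4 ratio read-out and IC50 from Hill fits.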
# [11] = biological target: Nuclear receptor subfamily 1 group I member 2 (Rattus norvegicus) (UniProt Q9R1A7); assay: qHTS assay for small molecule activators of the rat pregnane X receptor (rPXR) signaling pathway (AID 651751; call rule not given here); conditions: rPXR reporter cells, luciferase (One-Glo), 24 h
# [12] = qHTS assay for small molecule activators of the human pregnane X receptor (PXR) signaling pathway (AID 720659; call rule not given here)
# [13] = biological target: Mitogen-activated protein kinase 10 (Mus musculus) (UniProt Q61831); assay: JNK3 AlphaScreen Assay (AID 530);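 also: kinase came from lysate of stimulated human HepG2 cells; signal reports phosphorylation of biotinylated GST-cJun 1-79 at Ser73 with 10 µM ATP; series mostly up to about 57 µM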
# Method in brief: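 Compound titrations were preincubated 15 minutes at room temperature with substrate, antibody and pre-activated JNK3-containing HepG2 lysate. Reactions were started with 10 uM ATP and stopped with EDTA-containing bead buffer for AlphaScreen detection.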
# [14] = biological target: 3',5'-cyclic-AMP phosphodiesterase 4B (Homo sapiens) (UniProt Q07343); assay: qHTS Assay for Inhibitors of PDE-IV (AID 607; active = well fitted activation curve with a large enough effect in the main read-out, with a control signal flat, not every such curve was filed as active)
# Method in brief: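 The readout is membrane depolarisation from a cAMP-sensing CNG channel, detected with a potential dye at ex 535/em 590. Cells were HEK293-derived (endogenous PDE-IV) at 1000 cells/well, titrated up to 22.9 uM final.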
# [15] = Confirmation and Secondary Assay for Modulators of Hemoglobin Beta Chain Splicing at IVS2 654 locus (AID 910; active = well fitted curve in the direction sought with a large enough effect; an effect the other way counts as inactive or inconclusive;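 also: HeLa cells stably carrying EGFP split by mutant beta-globin IVS2-654 intron; per-well total GFP intensity by laser scanning cytometry after 2-day treatment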)
# Method in brief: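 Readout: per-well total peak green fluorescence (488 nm ex, 500–520 nm em) from objects 5–250 µm, reflecting correct splicing of an EGFP-654 reporter. Compounds were applied for 2 days at 37 °C to overnight-plated HeLa EGFP-654 cells; controls were DMSO and 500 nM IVS2-654 PNA.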
# [16] = Confirmation and Secondary Assay for Modulators of Hemoglobin Beta Chain Splicing at IVS2 705 locus (AID 930; active = well fitted curve in the direction sought with a large enough effect; an effect the other way counts as inactive or inconclusive;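 also: HeLa cells stably expressing the EGFP-705 splicing reporter; GFP fluorescence per well restored by corrected splicing of the IVS2-705 intron in EGFP; series mostly up to about 46 µM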)
# Method in brief: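 HeLa IVS2-705 EGFP reporter cells, 500/well, compound 2 d at 37C; correct splicing yields fluorescent EGFP. Control: 500 nM antisense PNA. Read-out: total peak GFP intensity.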
# [17] = biological target: DNA dC->dU-editing enzyme APOBEC-3G (Homo sapiens) (UniProt Q9HC16); assay: qHTS for inhibitors of Vif-A3G interactions: Validation (AID 588379; active = well fitted curve in the direction sought with a large enough effect; an effect the other way counts as inactive or inconclusive)
# Method in brief: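 HeLa cells stably expressing Vif and A3G-eYFP, 700 cells/well, incubated overnight at 37 deg C, then exposed to compound overnight at 37 deg C. Inhibition of Vif-mediated degradation read as increased yellow fluorescence (Ex 488/Em 500-530) by laser-scanning cytometry.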
# [18] = biological target: Cytochrome P450 3A4 (Homo sapiens) (UniProt P08684); assay: qHTS Assay for Activators of Cytochrome P450 3A4 (AID 885; active = well fitted curve in the direction sought with a large enough effect; an effect the other way counts as inactive or inconclusive; also: nearly all actives have a fitted effect of over 65% in size)
# Method in brief: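 Steps: enzyme/substrate mix dispensed; compound added, 10 min RT; NADPH regeneration solution added, 60 min RT; luciferin detection buffer stops reaction; 20 min later luminescence measured.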
# [19] = qHTS assay for small molecule agonists of the antioxidant response element (ARE) signaling pathway (AID 651741; active = well fitted activation curve with a large enough effect in the signal ratio; the % refers to the signal ratio; also: potency is read from the fitted curve at half-maximal effect)
# Method in brief: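 Quantitative HTS in HepG2 cells stably expressing an ARE-beta-lactamase reporter; 16 h compound exposure at 37 C, followed by 2 h room-temperature incubation with LiveBLAzer B/G FRET substrate and fluorescence measurement.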
# Glucocorticoid receptor (Homo sapiens), sequence (P04150 whole entry, looked up): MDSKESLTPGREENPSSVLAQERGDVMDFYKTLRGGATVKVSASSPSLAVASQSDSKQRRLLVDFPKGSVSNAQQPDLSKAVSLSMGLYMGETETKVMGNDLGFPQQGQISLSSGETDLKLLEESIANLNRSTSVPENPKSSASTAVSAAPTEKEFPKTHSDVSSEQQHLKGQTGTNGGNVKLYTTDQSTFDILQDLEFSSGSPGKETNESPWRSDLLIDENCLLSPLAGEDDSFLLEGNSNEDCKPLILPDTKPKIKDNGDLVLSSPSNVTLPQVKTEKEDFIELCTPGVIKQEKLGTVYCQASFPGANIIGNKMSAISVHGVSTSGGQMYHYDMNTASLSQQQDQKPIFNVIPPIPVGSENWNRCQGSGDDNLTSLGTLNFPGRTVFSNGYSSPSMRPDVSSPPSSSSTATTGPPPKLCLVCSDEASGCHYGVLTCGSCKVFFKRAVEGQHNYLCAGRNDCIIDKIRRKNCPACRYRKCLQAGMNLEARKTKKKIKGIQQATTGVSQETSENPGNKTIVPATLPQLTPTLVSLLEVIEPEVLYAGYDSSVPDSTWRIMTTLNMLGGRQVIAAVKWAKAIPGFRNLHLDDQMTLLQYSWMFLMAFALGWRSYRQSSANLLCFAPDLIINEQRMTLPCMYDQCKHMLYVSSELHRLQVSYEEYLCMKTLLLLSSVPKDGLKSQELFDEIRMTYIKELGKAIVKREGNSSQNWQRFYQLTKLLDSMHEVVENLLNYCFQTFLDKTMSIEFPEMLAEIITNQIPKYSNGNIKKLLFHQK
# Thyroid hormone receptor beta (Homo sapiens), sequence (P10828 whole entry, looked up): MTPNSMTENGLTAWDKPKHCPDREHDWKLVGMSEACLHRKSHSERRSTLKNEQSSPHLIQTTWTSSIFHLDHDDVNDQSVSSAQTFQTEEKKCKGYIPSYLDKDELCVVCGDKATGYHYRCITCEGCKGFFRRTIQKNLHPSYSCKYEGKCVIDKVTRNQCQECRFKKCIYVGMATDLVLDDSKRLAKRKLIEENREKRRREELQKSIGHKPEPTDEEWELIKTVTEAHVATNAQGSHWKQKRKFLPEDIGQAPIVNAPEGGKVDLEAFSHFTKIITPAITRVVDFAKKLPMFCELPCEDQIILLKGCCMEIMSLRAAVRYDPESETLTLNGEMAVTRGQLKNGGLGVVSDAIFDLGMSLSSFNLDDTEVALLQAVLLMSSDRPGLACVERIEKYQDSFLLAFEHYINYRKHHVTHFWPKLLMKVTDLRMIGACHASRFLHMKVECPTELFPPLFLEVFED
# Peroxisome proliferator-activated receptor gamma (Homo sapiens), sequence (P37231 whole entry, looked up): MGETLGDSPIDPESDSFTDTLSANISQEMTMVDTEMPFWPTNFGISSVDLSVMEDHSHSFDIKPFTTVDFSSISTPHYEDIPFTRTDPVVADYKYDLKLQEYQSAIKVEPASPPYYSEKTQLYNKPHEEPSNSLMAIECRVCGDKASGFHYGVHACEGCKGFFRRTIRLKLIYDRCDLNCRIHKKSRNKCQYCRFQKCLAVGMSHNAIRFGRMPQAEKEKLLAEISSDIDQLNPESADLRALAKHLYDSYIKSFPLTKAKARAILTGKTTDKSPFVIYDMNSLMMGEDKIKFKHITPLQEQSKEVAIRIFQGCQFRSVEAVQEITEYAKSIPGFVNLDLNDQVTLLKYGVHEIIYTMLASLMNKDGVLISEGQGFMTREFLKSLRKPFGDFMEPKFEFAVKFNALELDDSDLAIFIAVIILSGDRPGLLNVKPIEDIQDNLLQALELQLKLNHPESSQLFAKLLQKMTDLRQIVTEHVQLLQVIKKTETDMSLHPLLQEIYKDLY
# Retinoic acid receptor RXR-alpha (Homo sapiens), sequence (P19793 whole entry, looked up): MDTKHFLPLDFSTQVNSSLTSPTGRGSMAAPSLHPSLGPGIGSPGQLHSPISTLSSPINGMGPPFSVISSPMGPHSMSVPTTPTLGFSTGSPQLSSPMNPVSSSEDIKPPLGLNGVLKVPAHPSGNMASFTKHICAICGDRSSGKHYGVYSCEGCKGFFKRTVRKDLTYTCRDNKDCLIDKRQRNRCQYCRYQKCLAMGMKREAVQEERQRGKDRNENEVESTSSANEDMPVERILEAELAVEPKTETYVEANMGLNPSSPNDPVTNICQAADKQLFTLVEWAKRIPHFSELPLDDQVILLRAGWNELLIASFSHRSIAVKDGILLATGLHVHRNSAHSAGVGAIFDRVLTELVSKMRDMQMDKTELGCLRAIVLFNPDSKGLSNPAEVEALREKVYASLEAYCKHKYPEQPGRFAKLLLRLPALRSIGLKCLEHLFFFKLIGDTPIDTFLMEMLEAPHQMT
# Bile acid receptor (Homo sapiens), sequence (Q96RI1 whole entry, looked up): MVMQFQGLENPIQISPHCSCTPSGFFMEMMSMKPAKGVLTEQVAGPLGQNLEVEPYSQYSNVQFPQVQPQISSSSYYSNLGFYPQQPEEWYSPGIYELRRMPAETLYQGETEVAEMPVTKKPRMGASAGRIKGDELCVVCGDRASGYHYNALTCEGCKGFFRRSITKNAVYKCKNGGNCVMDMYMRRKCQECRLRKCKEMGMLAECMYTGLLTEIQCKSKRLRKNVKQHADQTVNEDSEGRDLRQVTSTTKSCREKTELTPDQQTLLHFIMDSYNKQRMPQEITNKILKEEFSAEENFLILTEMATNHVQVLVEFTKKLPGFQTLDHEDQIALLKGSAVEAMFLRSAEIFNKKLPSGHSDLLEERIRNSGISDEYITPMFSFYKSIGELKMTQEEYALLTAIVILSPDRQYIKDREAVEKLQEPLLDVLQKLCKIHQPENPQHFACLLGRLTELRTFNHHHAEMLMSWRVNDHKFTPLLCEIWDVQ
# 3',5'-cyclic-AMP phosphodiesterase 4B (Homo sapiens), sequence (Q07343 whole entry, looked up): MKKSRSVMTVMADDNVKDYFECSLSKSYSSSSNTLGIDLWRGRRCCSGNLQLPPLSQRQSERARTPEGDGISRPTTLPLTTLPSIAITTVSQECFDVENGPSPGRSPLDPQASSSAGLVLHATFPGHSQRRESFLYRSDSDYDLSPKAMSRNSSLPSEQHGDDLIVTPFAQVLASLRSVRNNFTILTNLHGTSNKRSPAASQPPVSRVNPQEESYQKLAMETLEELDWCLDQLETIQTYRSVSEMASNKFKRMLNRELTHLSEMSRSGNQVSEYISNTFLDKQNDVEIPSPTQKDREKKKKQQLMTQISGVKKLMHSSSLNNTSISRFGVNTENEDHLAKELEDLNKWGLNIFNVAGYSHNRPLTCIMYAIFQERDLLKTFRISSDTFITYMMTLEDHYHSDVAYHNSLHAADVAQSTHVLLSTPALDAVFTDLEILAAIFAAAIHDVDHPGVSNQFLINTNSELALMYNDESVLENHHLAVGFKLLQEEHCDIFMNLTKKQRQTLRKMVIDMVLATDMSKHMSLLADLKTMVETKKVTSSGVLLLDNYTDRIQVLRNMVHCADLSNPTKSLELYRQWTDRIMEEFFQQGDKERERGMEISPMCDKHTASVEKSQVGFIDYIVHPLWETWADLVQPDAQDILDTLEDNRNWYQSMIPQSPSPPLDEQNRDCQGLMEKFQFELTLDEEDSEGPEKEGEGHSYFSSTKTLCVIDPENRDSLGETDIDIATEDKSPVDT
# DNA dC->dU-editing enzyme APOBEC-3G (Homo sapiens), sequence (Q9HC16 whole entry, looked up): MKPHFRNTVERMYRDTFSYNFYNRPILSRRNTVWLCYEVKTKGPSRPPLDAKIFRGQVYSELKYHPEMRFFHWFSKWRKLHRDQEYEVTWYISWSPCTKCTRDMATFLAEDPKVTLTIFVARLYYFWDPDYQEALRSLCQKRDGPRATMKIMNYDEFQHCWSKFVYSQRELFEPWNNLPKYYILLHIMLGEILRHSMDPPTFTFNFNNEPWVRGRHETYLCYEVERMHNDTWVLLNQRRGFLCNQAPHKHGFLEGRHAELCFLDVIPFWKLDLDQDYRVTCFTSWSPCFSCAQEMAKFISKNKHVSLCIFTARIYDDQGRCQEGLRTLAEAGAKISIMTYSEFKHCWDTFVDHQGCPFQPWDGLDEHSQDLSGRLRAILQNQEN
# Androgen receptor (Homo sapiens), sequence (P10275 whole entry, looked up): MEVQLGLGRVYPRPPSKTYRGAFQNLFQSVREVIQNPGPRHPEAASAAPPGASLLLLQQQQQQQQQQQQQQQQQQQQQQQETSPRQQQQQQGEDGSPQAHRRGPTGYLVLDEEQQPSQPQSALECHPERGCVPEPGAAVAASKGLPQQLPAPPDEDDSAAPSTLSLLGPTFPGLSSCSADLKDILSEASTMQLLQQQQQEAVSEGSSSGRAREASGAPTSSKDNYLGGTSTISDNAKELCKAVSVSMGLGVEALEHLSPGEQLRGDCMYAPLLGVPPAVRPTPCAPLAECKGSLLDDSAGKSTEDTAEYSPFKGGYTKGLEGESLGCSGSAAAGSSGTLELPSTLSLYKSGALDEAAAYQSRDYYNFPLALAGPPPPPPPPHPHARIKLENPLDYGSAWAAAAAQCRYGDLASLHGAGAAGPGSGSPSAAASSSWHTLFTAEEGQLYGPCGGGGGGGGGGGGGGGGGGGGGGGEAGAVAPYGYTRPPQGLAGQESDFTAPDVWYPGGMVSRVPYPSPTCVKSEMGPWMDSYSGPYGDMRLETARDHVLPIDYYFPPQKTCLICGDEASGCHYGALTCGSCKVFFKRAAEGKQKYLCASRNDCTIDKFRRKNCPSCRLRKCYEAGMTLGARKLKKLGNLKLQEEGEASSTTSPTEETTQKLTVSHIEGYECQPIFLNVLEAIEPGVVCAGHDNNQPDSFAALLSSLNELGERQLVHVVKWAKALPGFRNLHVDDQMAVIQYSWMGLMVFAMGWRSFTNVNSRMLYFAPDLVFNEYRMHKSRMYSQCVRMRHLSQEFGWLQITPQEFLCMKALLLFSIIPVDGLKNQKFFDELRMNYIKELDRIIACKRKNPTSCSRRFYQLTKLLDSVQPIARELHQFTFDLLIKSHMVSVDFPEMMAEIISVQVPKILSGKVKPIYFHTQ
structure (smiles),measurement,setting,value
C/C(=N\C(N)=O)N(C)Cc1ccc(Cl)nc1,activation,[1],-2.44% (inactive)
same,Potency,[2],inactive
same,Potency,[3],inactive
same,activation,[4],2.77% (inactive)
same,Potency,[5],inactive
same,max response,[6],39.3%
same,Potency,[7],inactive
same,Potency,[8],inactive
same,Potency,[9],inactive
same,activity change % (negative = inhibition),[10],-10.7% (inactive)
same,max response,[11],2.68% (inactive)
same,outcome,[12],inactive
CNC(=O)[C@H]1C[C@@H]1[C@H](NP(=O)(c1ccccc1)c1ccccc1)c1ccccc1,outcome,[13],inactive
same,outcome,[14],inactive
CCCc1cc2c(n1Cc1ccco1)C(C)C1CN(C(=O)c3ccccc3)C(C)(C(=O)OC)C21 (stereo unspecified),outcome,[13],inactive
same,outcome,[14],inactive
COC(=O)[C@H]1C[C@@H]1[C@H](NP(=O)(c1ccccc1)c1ccccc1)c1ccccc1,outcome,[13],inactive
CN1Cc2c(ccc3c2OCO3)C2C(O)Cc3cc4c(cc3C21)OCO4 (stereo unspecified),Potency,[15],inactive
same,outcome,[16],inactive
same,outcome,[17],inactive
CCCC/C(C)=C/[C@@H](NP(=O)(c1ccccc1)c1ccccc1)c1ccccc1,outcome,[13],inactive
COC(C)C(O)(C(=O)OC1=CCN2CC[C@H](O)[C@H]12)C(C)C (stereo partly specified),outcome,[17],inactive
CC1N(P(=O)(c2ccccc2)c2ccccc2)CC(O)(c2ccccc2)CC12CC2 (stereo unspecified),outcome,[13],inactive
COc1nc(C)nc(NC(=O)NS(=O)(=O)c2ccccc2CCC(F)(F)F)n1,activation,[1],6.02% (inactive)
same,Potency,[2],inactive
same,Potency,[3],inactive
same,activation,[4],1.64% (inactive)
same,Potency,[5],inactive
same,max response,[6],34.6%
same,Potency,[7],inactive
same,Potency,[8],inactive
same,Potency,[9],inactive
same,activity change % (negative = inhibition),[10],9.28% (inactive)
same,max response,[11],1.14% (inactive)
same,outcome,[12],inactive
C=C[C@@H]1C[C@@]1(C)[C@@H](NP(=O)(c1ccccc1)c1ccccc1)c1ccccc1,outcome,[13],inactive
same,Potency,[18],inactive
O=P(N[C@@H](c1ccccc1)[C@@H]1C[C@H]1CO)(c1ccccc1)c1ccccc1,outcome,[13],inactive
COc1ccc2c(c1OC)C(=O)O[C@@H]2C1c2cc3c(cc2CCN1C)OCO3 (stereo partly specified),outcome,[17],inactive
C[C@@H]1O[C@H](O[C@H]2C[C@@H](O)[C@]3(CO)[C@H]4[C@H](O)C[C@]5(C)[C@@H](C6=CC(=O)OC6)CC[C@@]5(O)[C@H]4CC[C@]3(O)C2)[C@@H](O)[C@H](O)[C@H]1O,outcome,[13],inactive
COc1ccc2c(c1OC)C(=O)O[C@@H]2[C@H]1c2cc3c(cc2CCN1C)OCO3,outcome,[13],inactive
C=C(C)c1ccccc1,outcome,[13],inactive
same,activation,[4],-3.16% (inactive)
CC(C)[C@]1(NC(=O)[C@@H]2C=C3c4cccc5[nH]cc(c45)C[C@H]3N(C)C2)O[C@@]2(O)C3CCCN3C(=O)[C@H](Cc3ccccc3)N2C1=O (stereo partly specified),Potency,[18],inactive
same,outcome,[17],inactive
COC(=O)[C@@]1(Cc2ccccc2)[C@H]2c3cc(C(=O)N(C)C)n(C)c3C[C@H]2CN1C(=O)c1ccccc1,outcome,[13],inactive
same,outcome,[14],inactive
COc1ccc(CC2NCC(O)C2OC(C)=O)cc1 (stereo unspecified),outcome,[17],inactive
COC(=O)[C@@]1(Cc2ccccc2)[C@H]2c3cc(C(=O)N(C)C)[nH]c3C[C@H]2CN1C(=O)c1ccccc1,outcome,[13],inactive
same,outcome,[14],inactive
COc1cc2c(cc1OC)-c1c(OC)c(OC)c(CO)c3c1C(C2)N(C)CC3 (stereo unspecified),Potency,[18],inactive
same,outcome,[17],inactive
CC1=CC(=O)C2=C(C)C[C@H](O)[C@H]3[C@H](C)C(=O)O[C@@H]3C12 (stereo partly specified),outcome,[17],inactive
COC(=O)[C@@H]1C[C@@]1(C)[C@@H](NP(=O)(c1ccccc1)c1ccccc1)c1ccccc1,outcome,[13],inactive
same,Potency,[18],inactive
CCCC1COC(Cn2cncn2)(c2ccc(Cl)cc2Cl)O1 (stereo unspecified),activation,[1],-7.53% (inactive) and -11.8% (inactive)
same,Potency,[2],inactive
same,Potency,[3],inactive
same,activation,[4],0.69% (inactive)
same,Potency,[5],inactive
same,max response,[6],10.7%
same,Potency,[7],inactive
same,Potency,[8],inactive
same,Potency,[9],inactive
same,activity change % (negative = inhibition),[10],12.9% (inactive) and 0.314% (inactive)
same,Potency,[19],54.5 µM (active) and 61.1 µM (active)
